Source: the supplement of paper PMC11732987, “Enantioselective OTUD7B fragment discovery through chemoproteomics screening and high-throughput optimisation” (Communications Chemistry, 2025)

Columns and labels:
Assay in all cases: log2 ratio of Biotin-Ahx-Ub-VS probe labelling (fragment/DMSO); higher = less target engagement (more negative = stronger competition), active = hit call of the paper (q ≤ 0.05, log2 ratio ≤ -1)
Conditions in all cases: compound concentration: 200 uM; treatment time: 3 h
USP34 = USP34 (UniProt Q70CQ2)
Method in brief: (§1)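 Using Biotin-Ahx-Ub-VS at 0.5 µM final for 1 h, DUBs were labelled in HEK293T lysate (495 µg per sample) that had first been treated in triplicate with fragment at 200 µM or vehicle for 3 h. NeutrAvidin enrichment, LysC and trypsin digestion and diaPASEF LC-MS/MS followed. Spectronaut label-free quantities were global-median-normalised. Values are average log2 fragment/vehicle ratios by unpaired t-test, using proteins with ≥2 unique peptides.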

USP36 = target: T1, USP36 (UniProt Q9P275)
T1 sequence (whole entry): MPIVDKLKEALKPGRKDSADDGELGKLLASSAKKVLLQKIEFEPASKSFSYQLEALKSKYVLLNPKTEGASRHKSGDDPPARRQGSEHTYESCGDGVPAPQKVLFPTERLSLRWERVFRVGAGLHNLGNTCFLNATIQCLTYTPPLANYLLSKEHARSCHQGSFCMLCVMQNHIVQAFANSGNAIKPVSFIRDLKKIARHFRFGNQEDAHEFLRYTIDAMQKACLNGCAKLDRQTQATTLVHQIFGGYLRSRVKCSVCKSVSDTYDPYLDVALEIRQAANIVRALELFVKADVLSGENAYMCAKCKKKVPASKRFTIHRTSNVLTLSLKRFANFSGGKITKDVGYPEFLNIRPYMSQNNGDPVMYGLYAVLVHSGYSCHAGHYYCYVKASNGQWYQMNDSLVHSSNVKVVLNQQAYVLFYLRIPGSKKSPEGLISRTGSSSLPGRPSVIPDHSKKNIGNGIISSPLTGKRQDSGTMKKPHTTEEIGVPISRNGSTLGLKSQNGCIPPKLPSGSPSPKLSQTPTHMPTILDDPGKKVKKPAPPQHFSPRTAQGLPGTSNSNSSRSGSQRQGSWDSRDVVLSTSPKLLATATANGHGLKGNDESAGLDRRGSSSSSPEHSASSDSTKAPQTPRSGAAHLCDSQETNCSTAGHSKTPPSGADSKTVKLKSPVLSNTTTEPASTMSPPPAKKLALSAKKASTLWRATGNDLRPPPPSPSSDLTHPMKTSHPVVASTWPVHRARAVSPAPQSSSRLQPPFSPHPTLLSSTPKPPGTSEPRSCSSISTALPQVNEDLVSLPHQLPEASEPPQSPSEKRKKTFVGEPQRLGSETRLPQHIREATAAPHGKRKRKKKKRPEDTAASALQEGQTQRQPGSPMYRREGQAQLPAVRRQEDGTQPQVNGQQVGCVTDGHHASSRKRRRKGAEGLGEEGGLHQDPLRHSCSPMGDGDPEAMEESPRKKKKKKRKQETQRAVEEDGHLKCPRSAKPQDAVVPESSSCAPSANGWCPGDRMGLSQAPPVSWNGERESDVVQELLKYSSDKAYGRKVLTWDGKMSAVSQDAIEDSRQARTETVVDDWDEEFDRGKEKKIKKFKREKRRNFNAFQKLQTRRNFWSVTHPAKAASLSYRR
Method in brief: as §1

USP38 = target: T2, USP38 (UniProt Q8NB14)
T2 sequence (whole entry): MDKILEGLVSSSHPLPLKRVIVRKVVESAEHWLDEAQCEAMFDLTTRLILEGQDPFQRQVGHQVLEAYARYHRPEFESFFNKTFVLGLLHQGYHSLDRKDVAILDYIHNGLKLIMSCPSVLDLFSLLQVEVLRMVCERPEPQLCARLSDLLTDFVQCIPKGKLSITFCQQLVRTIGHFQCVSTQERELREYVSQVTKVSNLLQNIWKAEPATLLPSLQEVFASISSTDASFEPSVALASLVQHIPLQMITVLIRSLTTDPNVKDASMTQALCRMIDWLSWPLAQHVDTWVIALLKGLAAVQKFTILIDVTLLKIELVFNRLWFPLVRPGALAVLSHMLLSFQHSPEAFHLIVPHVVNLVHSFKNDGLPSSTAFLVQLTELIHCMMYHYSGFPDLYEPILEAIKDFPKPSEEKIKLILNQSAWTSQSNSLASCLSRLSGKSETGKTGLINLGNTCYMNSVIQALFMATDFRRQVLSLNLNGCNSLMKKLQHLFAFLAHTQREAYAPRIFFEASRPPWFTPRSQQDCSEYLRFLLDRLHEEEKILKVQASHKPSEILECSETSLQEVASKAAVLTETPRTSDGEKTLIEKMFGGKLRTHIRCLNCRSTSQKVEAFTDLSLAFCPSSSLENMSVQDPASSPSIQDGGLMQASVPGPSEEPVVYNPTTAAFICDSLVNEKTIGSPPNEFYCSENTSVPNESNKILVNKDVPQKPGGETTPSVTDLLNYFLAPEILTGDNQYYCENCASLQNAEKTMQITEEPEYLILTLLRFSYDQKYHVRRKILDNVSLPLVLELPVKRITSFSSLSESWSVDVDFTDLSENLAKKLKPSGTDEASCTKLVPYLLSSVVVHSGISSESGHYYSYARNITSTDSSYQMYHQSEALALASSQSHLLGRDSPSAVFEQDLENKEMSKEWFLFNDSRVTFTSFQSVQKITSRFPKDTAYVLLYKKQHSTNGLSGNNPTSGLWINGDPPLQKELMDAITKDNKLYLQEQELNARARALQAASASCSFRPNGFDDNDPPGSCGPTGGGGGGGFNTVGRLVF
Method in brief: as §1

USP39 = target: T3, USP39 (UniProt Q53GS9)
T3 sequence (whole entry): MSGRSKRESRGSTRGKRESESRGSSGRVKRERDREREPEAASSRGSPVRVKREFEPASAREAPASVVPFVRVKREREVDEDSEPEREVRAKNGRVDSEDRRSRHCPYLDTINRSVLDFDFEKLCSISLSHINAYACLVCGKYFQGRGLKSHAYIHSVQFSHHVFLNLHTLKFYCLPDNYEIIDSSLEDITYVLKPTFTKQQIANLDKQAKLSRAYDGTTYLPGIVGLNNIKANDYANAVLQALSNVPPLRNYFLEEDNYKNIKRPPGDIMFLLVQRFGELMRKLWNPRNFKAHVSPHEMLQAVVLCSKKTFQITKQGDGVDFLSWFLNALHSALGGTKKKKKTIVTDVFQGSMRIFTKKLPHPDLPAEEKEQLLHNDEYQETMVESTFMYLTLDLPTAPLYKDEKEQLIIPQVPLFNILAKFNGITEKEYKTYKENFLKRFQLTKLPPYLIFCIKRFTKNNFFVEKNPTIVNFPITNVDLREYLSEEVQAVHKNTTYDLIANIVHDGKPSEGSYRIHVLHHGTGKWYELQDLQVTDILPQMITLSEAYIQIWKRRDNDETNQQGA
Method in brief: as §1

USP4 = target: T4, USP4 (UniProt Q13107)
T4 sequence (whole entry): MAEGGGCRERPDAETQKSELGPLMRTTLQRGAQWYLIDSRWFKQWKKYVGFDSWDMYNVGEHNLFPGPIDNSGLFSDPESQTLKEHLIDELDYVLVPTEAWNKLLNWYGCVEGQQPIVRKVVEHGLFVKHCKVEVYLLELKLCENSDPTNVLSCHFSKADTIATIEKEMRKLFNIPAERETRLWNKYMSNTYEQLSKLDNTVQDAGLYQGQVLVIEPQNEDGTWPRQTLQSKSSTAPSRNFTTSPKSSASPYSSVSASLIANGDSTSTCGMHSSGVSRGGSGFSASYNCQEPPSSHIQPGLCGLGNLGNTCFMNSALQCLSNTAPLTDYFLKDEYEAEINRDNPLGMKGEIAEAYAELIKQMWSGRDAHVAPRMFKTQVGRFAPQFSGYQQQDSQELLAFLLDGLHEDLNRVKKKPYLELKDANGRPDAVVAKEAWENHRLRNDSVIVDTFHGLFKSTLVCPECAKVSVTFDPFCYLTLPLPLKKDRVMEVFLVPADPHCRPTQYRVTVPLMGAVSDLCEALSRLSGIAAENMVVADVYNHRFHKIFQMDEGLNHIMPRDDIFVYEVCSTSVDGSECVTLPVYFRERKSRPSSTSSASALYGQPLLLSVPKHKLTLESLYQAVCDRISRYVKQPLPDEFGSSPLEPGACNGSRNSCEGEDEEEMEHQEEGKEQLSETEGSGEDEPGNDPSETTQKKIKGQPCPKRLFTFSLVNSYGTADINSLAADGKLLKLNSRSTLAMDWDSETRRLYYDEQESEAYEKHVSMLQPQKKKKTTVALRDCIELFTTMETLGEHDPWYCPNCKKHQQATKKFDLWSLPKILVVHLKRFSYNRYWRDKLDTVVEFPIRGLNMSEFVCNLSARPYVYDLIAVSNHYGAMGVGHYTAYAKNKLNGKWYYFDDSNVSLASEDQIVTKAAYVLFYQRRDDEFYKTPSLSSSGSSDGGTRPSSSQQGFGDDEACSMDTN
Method in brief: as §1

Measured: log2 ratio of Biotin-Ahx-Ub-VS probe labelling

USP34, sequence (Q70CQ2 whole entry, the tested form may be a part): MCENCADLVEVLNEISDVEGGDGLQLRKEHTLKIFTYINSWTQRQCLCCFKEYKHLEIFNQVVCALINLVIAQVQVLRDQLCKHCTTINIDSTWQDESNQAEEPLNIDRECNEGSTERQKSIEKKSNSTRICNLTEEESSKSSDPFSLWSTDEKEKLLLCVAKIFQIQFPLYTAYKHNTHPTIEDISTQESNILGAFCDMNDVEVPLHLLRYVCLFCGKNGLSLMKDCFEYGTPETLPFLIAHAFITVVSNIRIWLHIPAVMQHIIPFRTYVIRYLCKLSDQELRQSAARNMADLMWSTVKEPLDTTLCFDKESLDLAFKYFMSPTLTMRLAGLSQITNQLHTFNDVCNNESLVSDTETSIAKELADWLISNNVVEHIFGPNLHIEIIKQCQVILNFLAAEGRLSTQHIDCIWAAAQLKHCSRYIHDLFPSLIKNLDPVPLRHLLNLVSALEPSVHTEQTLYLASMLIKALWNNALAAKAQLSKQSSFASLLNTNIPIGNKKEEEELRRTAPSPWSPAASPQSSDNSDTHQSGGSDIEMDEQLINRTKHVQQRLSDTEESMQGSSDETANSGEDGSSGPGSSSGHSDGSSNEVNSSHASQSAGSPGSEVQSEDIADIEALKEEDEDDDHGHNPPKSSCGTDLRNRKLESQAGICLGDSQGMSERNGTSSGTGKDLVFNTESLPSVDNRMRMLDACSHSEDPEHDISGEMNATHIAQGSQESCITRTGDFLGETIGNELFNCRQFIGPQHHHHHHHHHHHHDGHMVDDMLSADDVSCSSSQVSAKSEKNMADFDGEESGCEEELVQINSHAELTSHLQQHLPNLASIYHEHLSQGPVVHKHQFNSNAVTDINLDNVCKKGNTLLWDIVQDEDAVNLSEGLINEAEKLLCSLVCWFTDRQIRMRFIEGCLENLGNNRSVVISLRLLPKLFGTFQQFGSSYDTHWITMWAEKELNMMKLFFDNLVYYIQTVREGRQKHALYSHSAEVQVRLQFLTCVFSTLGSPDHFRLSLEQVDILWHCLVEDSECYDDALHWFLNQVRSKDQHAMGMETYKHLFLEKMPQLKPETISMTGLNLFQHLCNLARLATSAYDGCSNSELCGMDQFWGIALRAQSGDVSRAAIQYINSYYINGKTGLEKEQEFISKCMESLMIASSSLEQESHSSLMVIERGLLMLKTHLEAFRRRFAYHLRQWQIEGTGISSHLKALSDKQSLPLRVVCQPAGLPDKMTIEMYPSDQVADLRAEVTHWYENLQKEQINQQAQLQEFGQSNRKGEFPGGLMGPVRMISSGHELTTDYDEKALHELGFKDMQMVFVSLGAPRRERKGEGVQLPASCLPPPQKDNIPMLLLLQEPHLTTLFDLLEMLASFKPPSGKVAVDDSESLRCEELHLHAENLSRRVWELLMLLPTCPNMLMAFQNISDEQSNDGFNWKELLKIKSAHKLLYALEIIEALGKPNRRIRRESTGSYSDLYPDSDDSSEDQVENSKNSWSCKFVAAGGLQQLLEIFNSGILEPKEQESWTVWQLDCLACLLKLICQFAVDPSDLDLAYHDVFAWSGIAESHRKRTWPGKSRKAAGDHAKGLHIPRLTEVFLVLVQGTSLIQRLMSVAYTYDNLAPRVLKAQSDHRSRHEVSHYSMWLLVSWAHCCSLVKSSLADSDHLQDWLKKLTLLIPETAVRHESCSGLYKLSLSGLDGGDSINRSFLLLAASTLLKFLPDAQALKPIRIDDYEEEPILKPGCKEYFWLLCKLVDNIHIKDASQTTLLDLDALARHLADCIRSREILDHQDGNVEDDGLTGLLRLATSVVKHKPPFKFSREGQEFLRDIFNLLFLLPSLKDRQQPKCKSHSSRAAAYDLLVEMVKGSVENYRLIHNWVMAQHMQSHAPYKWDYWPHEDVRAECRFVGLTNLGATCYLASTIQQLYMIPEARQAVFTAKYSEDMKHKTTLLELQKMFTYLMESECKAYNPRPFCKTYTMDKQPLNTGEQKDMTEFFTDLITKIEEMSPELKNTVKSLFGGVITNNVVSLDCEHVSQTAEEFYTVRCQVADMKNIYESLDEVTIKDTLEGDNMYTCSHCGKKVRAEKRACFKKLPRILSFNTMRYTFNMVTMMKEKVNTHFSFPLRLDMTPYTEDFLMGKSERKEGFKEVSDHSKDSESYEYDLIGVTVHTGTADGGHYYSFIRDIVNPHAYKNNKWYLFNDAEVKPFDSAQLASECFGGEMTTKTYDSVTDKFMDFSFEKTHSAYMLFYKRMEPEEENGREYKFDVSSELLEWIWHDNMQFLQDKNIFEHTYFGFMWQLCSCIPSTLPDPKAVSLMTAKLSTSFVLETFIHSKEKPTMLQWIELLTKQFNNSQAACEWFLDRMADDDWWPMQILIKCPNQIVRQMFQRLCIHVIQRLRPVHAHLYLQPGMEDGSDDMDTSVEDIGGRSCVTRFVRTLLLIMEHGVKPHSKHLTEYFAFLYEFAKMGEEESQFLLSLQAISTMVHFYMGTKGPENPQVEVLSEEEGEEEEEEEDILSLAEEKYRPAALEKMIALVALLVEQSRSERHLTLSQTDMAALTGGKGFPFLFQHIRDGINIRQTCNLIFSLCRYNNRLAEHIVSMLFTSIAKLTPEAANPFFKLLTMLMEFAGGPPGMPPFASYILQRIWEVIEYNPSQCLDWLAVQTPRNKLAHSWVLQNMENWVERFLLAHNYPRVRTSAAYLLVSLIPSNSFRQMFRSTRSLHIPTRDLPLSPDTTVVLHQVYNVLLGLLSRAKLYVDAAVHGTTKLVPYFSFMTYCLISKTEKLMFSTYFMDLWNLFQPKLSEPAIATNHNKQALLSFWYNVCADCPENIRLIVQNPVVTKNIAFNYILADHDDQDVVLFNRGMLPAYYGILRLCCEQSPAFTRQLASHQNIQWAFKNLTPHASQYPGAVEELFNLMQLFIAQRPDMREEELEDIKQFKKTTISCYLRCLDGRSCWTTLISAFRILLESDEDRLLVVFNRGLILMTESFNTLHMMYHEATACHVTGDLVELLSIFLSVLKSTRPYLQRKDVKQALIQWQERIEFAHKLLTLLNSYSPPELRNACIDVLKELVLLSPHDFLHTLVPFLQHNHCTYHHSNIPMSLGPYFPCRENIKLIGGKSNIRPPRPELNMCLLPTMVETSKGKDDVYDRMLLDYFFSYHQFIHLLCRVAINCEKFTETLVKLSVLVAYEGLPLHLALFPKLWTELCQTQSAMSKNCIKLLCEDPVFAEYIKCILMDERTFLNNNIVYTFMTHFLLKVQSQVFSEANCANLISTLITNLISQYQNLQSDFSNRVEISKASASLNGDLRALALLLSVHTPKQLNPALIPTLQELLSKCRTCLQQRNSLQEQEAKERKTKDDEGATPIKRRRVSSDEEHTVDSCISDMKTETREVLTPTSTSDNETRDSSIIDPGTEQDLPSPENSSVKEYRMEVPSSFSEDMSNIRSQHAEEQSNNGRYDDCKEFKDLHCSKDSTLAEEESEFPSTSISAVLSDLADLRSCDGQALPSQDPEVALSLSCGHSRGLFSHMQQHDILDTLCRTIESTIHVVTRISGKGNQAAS

O=C(CCl)NCc1ccc(Cl)cc1
inactive: USP34 -0.211 | USP36 0.0776 | USP38 -0.0243 | USP39 -0.155 | USP4 0.0847
